Test results taken from PubChem BioAssay (Tox21).
Several values for one entry are separate records, joined by “and”; a condition that tells them apart may be missing. Equal entries are not always repeated. Results filed as inconclusive are left out. Activity calls are given as the source filed them. Unless noted, calls follow the shape of the dose curve; as a rule, active = well fitted curve in the direction sought with a large enough effect in the repeat runs; inconclusive = weak or mixed curves; inactive = no such curve, though single readings can be large; an effect the other way counts as inactive or inconclusive.

Experiments:
[1] = qHTS assay to identify small molecule antagonists of the constitutive androstane receptor (CAR) signaling pathway - cell viability counter screen (AID 1224837); also: nearly all actives have a fitted effect of over 45% in size
How it was run: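 Cells are seeded, rested 4 hr at 37 C/5% CO2, dosed with compound (15-point series) and 50 nM CITCO, incubated a further 23 hr, and then CellTiter-Fluor reagent is added before fluorescence is read. The line is HepG2 with stable hCAR and CYP2B6-2.2kb.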

[2] = molecular target: Nuclear receptor subfamily 1 group I member 3 (Homo sapiens) (UniProt Q14994); assay: qHTS assay to identify small molecule antagonists of the constitutive androstane receptor (CAR) signaling pathway (AID 1224838);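 also: HepG2 cells stably expressing hCAR with CYP2B6 luciferase reporter stimulated by CITCO; nearly all actives have a fitted effect of over 40% in size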
How it was run: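 Luminescence from a CYP2B6-2.2kb promoter reporter in hCAR-expressing HepG2 cells reflects CAR signaling. Cells received compounds at 15 concentrations and 50 nM CITCO (final), then incubated 24 h at 37 C/5% CO2.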

[3] = molecular target: Nuclear receptor subfamily 1 group I member 3 (Homo sapiens) (UniProt Q14994); assay: qHTS assay to identify small molecule agonists of the constitutive androstane receptor (CAR) signaling pathway (AID 1224839);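 also: HepG2 cells stably carrying human CAR and a CYP2B6 luciferase reporter; nearly all actives have a fitted effect of over 15% in size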
How it was run: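 Double-stable HepG2 cells (hCAR, CYP2B6-2.2kb) seeded 4 h before compound addition. Exposure 24 h with 0.75 uM PK11195 final. Luciferase detected by ONE-Glo.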

[4] = qHTS assay to identify small molecule antagonists of the estrogen related receptor signaling pathway with the pleiotropic PPARgamma coactivator (PGC) from Tox21 10K library - cell viability counter screen (AID 1224840; active = well fitted cell-killing curve with a large enough effect in the repeat runs, not every such curve was filed as active; also: nearly all actives have a fitted effect of over 40% in size)
How it was run: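 Cell viability is measured by CellTiter-Fluor fluorescence in PGC/ERR cells that receive compounds after a 6-hour attachment period and are then incubated 17.5 hours at 37 C.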

[5] = molecular target: Thyrotropin receptor (Homo sapiens) (UniProt P16473); assay: qHTS assay to identify small molecule agonists of the thyroid stimulating hormone receptor (TSHR) signaling pathway (AID 1224843; calls by dose curve; also: nearly all actives have a fitted effect of over 45% in size)
How it was run: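 HEK293/TSHR, 800 cells/well; cpd 30 min RT; add cAMP-d2 + anti-cAMP-cryptate, 1 h RT; fluorescence read on plate reader. 15-pt titration, n=3.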

[6] = qHTS assay to identify small molecule agonists of the hypoxia (HIF-1) signaling pathway - cell viability counter screen (AID 1224844; calls by dose curve; also: nearly all actives have a fitted effect of over 50% in size)
How it was run: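 Viability counter screen: HRE-bla ME-180 cells plated 5 hrs before compound addition, treated 17 hrs at 37C and 5% CO2, then CellTiter-Glo added after the FRET reporter read; luminescence after 30 min.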

[7] = qHTS assay to identify small molecule agonists of H2AX (AID 1224845; active = well fitted activation curve with a large enough effect in the signal ratio in the repeat runs, not every such curve was filed as active; the % refers to the signal ratio)
How it was run: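 Wild-type CHO-K1 cells, plated overnight, exposed 3hr at 37C to 15 concentrations (0.76% DMSO final). Lysed, then HTRF anti-pH2AX (S139) cryptate and anti-H2AX-d2 antibodies, 24 hr room temperature; 665/620 nm emission read.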

[8] = qHTS assay to identify small molecule agonists of the hypoxia (HIF-1) signaling pathway (AID 1224846; active = well fitted activation curve with a large enough effect in the signal ratio in the repeat runs, not every such curve was filed as active; the % refers to the signal ratio)
How it was run: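 Agonist mode reporter screen. ME-180 cells stably expressing bla under HRE control received test compounds in DMSO for 17 hrs (37C, 5% CO2), and beta-lactamase activity was then detected with the CCF4-AM FRET substrate.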

[9] = qHTS assay to identify small molecule agonists of H2AX - cell viability counter screen (AID 1224847; calls by dose curve; also: top concentration of the series differs between compounds; nearly all actives have a fitted effect of over 30% in size)
How it was run: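 Quantitative HTS viability measurement: CHO-K1 wild-type cells in serum (10% FBS) medium, short 3 hr drug exposure at 37C with 0.76% DMSO, CellTiter-Glo luminescent detection.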

[10] = qHTS RealTime-Glo MT Cell Viability Assay in HepG2 cells - 24 hour (AID 1224867); also: nearly all actives have a fitted effect of over 50% in size
How it was run: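 Real-time, nonlytic viability: 600 HepG2 cells/well mixed with NanoLuc enzyme plus prosubstrate; 5 h settle, compound (DMSO) added by pintool; luminescence monitored over 40 h at 37 C.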

[11] = qHTS RealTime-Glo MT Cell Viability Assay in HEK293 cells - 32 hour (AID 1224868); also: top concentration of the series differs between compounds; nearly all actives have a fitted effect of over 50% in size
How it was run: (§1)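 Cells + reagent dispensed (600 cells/well, HEK293) → 5 h at 37 C/5% CO2 → 23 nL compound in DMSO pinned → 40 h at 37 C → luminescence read at 0, 8, 16, 24, 32, 40 h.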

[12] = qHTS RealTime-Glo MT Cell Viability Assay in HepG2 cells - 40 hour (AID 1224870); also: nearly all actives have a fitted effect of over 50% in size
How it was run: (§2)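 HepG2 cells (600/well) mixed with RealTime-Glo MT reagent, settled 5 h at 37 C/5% CO2 before compound addition. Nonlytic NanoLuc luminescence from viable-cell prosubstrate reduction read repeatedly during 40 h treatment at 37 C.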

[13] = A CellTox Green Cytotoxicity Assay to monitor cytotoxicity in HEK293 cells - 40 hour (AID 1224871); also: nearly all actives have a fitted effect of over 45% in size
How it was run: (§3)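 Dead-cell fluorescence measured kinetically: asymmetric cyanine dye, HEK293, 600 cells/well, 5 h settle, 23 nL cpd/DMSO, 37 C, reads 0–40 h every 8 h.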

[14] = qHTS RealTime-Glo MT Cell Viability Assay in HEK293 cells - 16 hour (AID 1224872)
How it was run: as §1

[15] = qHTS RealTime-Glo MT Cell Viability Assay in HepG2 cells - 8 hour (AID 1224873); also: nearly all actives have a fitted effect of over 55% in size
How it was run: as §2

[16] = qHTS assay to identify small molecule antagonists of the estrogen related receptor signaling pathway with the pleiotropic PPARgamma coactivator (PGC) from Tox21 10K library (AID 1224841; call rule not given here)
How it was run: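 Cells stably carrying the PGC/ERR reporter, seeded at 2,000 per well, received pin-transferred compounds 6 h post-plating. Exposure lasted 18 h at 37 C. Signal: One-Glo luminescence.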

[17] = qHTS assay to identify small molecule agonists of the estrogen related receptor signaling pathway with the pleiotropic PPARgamma coactivator (PGC) from Tox21 10K library (AID 1224842); also: nearly all actives have a fitted effect of over 15% in size
How it was run: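 PGC/ERR reporter cell line, 2,000 cells per well, incubated 6 h at 37 C before 23 nL compound in DMSO was added. After 18 h at 37 C, One-Glo luminescence read following 30 min at room temperature.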

[18] = qHTS assay to identify small molecule antagonists of the estrogen related receptor (ERR) signaling pathway from Tox21 library (AID 1224848); also: nearly all actives have a fitted effect of over 50% in size
How it was run: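 Compounds dissolved in DMSO are pin-transferred onto ERR reporter cells (2,000 per well) that have settled for 6 h at 37 C. Plates then incubate 18 h at 37 C before ONE-Glo luciferase reagent and a luminescence read 30 min later.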

[19] = qHTS assay to identify small molecule agonists of the estrogen related receptor (ERR) signaling pathway from Tox21 library (AID 1224849; calls by dose curve; also: nearly all actives have a fitted effect of over 15% in size); details: ERR reporter cell line, ONE-Glo luciferase, 18 h; at 92.4 µM (top of the series)
How it was run: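 Quantitative HTS in agonist format: NTP ERR cell line, compounds transferred in DMSO after 6 h plating, 18 h incubation at 37 C, ONE-Glo luminescence endpoint.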

[20] = A CellTox Green Cytotoxicity Assay to monitor cytotoxicity in HEK293 cells - 0 hour (AID 1224869); also: nearly all actives have a fitted effect of over 50% in size
How it was run: as §3
% is scaled to controls: 0 for no effect and ±100 for the full control effect.

Sequence of Thyrotropin receptor (Homo sapiens) (P16473 whole entry, looked up): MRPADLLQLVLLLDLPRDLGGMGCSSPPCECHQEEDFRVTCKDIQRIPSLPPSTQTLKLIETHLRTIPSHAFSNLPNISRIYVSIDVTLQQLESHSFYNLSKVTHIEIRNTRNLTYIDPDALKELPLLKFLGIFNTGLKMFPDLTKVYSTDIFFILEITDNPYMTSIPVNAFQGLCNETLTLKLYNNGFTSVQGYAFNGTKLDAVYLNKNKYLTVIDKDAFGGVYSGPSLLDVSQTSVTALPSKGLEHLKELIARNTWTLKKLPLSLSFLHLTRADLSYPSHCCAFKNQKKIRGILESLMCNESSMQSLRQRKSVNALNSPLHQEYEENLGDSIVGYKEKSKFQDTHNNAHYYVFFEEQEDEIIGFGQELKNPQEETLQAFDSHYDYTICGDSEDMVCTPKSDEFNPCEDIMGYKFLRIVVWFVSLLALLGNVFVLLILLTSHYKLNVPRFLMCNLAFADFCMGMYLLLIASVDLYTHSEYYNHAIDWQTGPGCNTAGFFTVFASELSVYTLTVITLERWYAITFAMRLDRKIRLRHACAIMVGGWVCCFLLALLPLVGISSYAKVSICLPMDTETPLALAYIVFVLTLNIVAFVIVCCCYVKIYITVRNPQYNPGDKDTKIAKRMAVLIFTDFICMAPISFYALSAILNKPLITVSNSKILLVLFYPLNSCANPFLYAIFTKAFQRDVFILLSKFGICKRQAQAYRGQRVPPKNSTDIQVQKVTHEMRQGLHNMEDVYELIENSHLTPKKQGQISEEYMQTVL
Sequence of Nuclear receptor subfamily 1 group I member 3 (Homo sapiens) (Q14994 whole entry, looked up): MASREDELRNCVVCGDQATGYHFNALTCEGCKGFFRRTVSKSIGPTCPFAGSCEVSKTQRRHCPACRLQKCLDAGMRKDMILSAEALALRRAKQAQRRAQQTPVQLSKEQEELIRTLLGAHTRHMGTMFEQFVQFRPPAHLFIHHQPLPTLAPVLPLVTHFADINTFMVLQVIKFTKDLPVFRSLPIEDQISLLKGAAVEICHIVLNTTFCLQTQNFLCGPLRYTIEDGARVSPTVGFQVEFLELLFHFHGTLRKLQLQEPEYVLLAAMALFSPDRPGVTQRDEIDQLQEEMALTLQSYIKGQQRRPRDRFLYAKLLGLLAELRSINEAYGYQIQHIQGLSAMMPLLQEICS

O=C(O)C(Cl)(Cl)Cl
inactive: Potency [1] | Potency [2] | Potency [3] | Potency [4] | Potency [5] | Potency [6] | Potency [7] | outcome [8] | Potency [9] | Potency [10] | Potency [11] | Potency [12] | Potency [13] | Potency [14] | Potency [15]

O=C(O)c1nc(Cl)ccc1Cl
inactive: Potency [1] | Potency [4] | Potency [5] | Potency [6] | Potency [7] | outcome [8] | Potency [9] | Potency [10] | Potency [11] | Potency [12] | Potency [13] | Potency [14] | Potency [15]

O=C(O)c1ccccc1O
inactive: Potency [1] | Potency [2] | Potency [3] | Potency [4] | Potency [6] | Potency [7] | outcome [8] | Potency [9] | Potency [10] | Potency [11] | Potency [12] | Potency [13] | Potency [14] | Potency [15]

CC[N+](CC)(CC)CC
inactive: Potency [1] | Potency [2] | Potency [3] | Potency [4] | Potency [5] | Potency [6] | Potency [7] | outcome [8] | Potency [9] | Potency [10] | Potency [11] | Potency [12] | Potency [13] | Potency [14] | Potency [15]

O=[N+]([O-])c1ccccc1O
inactive: Potency [1] | Potency [2] | Potency [3] | Potency [4] | Potency [16] | Potency [17] | Potency [6] | Potency [7] | outcome [8] | Potency [9] | Potency [18] | activity change, positive = activation [19] 2.74% and 26.9% and 8.3% | Potency [10] | Potency [11] | Potency [20] | Potency [12] | Potency [13] | Potency [14] | Potency [15]

O=c1nc(O)n(Cl)c(=O)n1Cl
inactive: Potency [1] | Potency [4] | Potency [16] | Potency [17] | Potency [6] | Potency [7] | outcome [8] | Potency [9] | Potency [18] | activity change, positive = activation [19] 9.16% and 1.98% and 3.37% | Potency [10] | Potency [11] | Potency [20] | Potency [12] | Potency [13] | Potency [14] | Potency [15]
